Laboratory results published in the supplement of paper PMC10849652.
Of roughly 7,900 targets only a part is listed; those with a hit were picked by preference. About 0.6% of all pairs of compound and target were hits. Unmarked numbers belong to inactive results.

Each target was assayed with CC1=C(C=C(C=C1)NC(=O)C2=CC(=CC=C2)N(C)C)NC(=O)C3=CC=C(C=C3)O (assay: log2 fold change, soluble protein after heating vs DMSO (PISA); higher = thermal stabilisation; K562 cells, 10 uM, 30 min; active = over 0.2 and 3.5 SD of the protein, either way, in both replicates (recomputed)).
Outline: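 K562 cells at 2×10^6 cells/mL were exposed to 10 μM compound for 30 min, then aliquots were heated for 3 min across 48°C-58°C, pooled, and extracted in PBS containing 0.5% NP-40 at 4°C. The supernatant after 21,000xg for 90 min was taken as soluble protein and measured by TMTpro 16plex LC-MS/MS with channel sums equalised. Thermal stability is reported relative to control samples, with values from duplicates. Fold changes are given on a log2 scale.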

Chain of UniProt P98082 (P98082 whole entry, looked up): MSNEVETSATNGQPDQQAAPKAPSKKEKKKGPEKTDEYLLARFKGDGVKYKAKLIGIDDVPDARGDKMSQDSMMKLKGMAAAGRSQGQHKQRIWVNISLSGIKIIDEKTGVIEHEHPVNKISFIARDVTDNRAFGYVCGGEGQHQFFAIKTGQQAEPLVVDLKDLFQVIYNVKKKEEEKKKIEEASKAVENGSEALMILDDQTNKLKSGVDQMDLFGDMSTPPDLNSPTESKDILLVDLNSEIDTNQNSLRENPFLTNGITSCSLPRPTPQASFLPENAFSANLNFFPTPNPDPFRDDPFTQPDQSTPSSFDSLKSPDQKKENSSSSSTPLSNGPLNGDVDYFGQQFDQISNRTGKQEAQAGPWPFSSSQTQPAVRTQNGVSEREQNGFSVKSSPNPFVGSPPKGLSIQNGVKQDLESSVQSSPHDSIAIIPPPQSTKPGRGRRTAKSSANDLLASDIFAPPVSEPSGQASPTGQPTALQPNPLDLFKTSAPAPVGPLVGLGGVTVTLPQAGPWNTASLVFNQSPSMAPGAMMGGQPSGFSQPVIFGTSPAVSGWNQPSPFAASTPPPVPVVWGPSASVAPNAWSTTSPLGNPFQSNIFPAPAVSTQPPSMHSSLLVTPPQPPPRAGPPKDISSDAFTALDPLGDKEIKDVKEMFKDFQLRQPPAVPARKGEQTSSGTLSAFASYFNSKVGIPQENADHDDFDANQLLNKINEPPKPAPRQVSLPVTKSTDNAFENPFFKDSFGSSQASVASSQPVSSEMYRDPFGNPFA
Chain of UniProt O60573 (O60573 whole entry, looked up): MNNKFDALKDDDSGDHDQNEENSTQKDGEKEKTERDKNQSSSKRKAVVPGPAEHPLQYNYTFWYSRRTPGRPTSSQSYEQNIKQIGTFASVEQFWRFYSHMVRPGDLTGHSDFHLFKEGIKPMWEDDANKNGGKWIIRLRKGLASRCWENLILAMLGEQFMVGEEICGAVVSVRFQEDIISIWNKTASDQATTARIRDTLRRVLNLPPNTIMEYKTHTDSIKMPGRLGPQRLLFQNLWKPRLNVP
Chain of UniProt O60610 (O60610 whole entry, looked up): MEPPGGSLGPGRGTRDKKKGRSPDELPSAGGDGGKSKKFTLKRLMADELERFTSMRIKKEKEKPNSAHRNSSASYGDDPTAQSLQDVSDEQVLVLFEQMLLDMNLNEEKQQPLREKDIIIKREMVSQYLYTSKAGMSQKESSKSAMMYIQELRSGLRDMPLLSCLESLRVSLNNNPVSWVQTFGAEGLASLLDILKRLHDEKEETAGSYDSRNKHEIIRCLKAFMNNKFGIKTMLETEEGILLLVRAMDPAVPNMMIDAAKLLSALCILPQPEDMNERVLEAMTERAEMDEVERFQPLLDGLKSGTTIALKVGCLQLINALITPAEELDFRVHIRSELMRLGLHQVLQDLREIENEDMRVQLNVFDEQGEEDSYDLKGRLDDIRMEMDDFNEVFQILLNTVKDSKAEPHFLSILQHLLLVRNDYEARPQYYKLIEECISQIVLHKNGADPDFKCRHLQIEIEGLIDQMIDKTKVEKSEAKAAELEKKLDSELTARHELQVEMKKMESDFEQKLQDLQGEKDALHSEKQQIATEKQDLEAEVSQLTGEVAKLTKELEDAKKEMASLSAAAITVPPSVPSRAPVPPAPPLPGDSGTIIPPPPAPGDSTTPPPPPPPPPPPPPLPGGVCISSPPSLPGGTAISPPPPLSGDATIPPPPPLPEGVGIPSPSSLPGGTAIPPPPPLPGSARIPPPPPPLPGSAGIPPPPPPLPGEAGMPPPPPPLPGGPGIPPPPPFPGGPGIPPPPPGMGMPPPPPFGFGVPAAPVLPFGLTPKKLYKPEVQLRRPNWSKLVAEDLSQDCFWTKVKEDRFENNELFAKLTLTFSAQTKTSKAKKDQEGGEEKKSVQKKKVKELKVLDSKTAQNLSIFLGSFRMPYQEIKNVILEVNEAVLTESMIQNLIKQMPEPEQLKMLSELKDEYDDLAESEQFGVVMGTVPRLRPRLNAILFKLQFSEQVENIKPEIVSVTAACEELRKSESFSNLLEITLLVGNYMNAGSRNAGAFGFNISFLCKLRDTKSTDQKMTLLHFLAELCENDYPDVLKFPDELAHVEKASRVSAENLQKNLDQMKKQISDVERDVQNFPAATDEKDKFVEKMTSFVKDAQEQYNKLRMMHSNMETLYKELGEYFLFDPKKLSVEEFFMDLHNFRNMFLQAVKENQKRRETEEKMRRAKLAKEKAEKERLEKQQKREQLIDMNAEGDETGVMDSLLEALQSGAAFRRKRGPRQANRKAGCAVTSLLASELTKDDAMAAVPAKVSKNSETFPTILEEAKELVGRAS
Chain of UniProt Q96EV8 (Q96EV8 whole entry, looked up): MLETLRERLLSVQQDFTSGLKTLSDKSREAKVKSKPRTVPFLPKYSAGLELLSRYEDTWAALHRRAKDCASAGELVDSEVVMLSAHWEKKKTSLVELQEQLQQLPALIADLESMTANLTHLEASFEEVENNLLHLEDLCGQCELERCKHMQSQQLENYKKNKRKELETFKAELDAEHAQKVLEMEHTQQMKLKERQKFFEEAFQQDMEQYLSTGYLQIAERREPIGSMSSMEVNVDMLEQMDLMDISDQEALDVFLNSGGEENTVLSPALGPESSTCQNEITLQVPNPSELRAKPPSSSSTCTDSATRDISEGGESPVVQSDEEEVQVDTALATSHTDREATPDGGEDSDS
Chain of UniProt Q9H773 (Q9H773 whole entry, looked up): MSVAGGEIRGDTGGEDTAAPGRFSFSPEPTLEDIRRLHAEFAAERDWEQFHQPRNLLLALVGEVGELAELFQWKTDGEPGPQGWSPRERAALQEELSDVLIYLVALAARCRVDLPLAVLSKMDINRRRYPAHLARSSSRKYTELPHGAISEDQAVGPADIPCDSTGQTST
Chain of UniProt O60888 (O60888 whole entry, looked up): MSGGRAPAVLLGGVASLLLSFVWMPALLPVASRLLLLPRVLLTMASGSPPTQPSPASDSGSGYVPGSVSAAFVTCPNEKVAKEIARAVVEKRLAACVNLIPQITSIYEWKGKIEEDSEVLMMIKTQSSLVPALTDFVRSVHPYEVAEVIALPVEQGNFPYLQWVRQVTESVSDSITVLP
Chain of UniProt P29692 (P29692 whole entry, looked up): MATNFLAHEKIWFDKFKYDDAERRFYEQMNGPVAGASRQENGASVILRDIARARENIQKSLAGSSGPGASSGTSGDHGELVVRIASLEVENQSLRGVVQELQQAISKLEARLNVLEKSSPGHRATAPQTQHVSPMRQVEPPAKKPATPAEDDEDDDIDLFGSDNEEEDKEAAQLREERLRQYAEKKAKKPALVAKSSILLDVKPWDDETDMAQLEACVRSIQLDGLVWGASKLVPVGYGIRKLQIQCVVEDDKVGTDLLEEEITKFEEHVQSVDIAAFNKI
Chain of UniProt Q9NRY5 (Q9NRY5 whole entry, looked up): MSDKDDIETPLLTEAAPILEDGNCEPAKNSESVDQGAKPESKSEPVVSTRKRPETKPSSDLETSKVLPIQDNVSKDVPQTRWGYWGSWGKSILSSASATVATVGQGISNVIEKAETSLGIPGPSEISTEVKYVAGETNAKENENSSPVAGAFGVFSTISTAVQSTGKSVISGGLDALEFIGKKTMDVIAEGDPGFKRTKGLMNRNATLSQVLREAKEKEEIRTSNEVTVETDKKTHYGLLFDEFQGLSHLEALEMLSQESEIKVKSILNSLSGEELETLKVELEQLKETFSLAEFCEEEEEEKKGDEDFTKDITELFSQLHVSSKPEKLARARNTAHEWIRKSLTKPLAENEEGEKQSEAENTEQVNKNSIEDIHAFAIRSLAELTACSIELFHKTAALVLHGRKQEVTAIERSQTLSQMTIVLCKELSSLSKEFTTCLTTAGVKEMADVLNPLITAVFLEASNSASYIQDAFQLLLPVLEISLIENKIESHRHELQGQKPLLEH
Chain of UniProt Q9NVR5 (Q9NVR5 whole entry, looked up): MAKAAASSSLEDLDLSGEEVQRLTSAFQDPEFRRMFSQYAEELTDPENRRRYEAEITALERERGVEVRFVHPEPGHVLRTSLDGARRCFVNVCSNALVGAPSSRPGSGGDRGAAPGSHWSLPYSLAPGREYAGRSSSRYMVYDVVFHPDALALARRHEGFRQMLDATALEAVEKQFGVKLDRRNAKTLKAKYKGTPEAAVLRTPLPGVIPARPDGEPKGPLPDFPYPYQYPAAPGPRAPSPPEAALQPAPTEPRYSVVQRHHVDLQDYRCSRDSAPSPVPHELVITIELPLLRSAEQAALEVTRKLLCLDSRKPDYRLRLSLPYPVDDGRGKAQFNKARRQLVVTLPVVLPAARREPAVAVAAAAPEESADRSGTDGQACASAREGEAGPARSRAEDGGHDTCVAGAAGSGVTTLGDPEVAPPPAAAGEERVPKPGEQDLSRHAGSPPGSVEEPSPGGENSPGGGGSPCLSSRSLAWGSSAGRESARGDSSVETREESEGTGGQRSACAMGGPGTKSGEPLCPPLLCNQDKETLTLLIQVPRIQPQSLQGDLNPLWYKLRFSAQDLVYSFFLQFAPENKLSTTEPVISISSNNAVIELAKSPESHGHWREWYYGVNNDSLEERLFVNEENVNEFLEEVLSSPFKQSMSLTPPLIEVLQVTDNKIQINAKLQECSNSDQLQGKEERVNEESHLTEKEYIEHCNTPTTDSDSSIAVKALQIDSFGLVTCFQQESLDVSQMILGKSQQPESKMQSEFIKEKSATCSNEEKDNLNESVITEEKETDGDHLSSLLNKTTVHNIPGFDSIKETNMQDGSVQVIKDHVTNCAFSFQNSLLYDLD
Chain of UniProt Q8N128 (Q8N128 whole entry, looked up): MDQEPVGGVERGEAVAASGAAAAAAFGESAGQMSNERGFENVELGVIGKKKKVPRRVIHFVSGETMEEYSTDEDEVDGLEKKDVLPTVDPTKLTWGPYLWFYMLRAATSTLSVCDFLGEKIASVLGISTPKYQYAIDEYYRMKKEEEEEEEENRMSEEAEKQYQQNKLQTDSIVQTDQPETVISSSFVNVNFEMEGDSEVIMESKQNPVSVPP
Chain of UniProt Q6P3W2 (Q6P3W2 whole entry, looked up): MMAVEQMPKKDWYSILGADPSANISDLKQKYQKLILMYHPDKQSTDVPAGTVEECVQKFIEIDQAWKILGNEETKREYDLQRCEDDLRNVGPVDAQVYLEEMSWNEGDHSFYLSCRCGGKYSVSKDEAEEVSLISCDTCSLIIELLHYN

ECPAS (UniProt Q5VYK3) and FAAP100 (UniProt Q0VG06) are within 0.2 log units of each other in log2 fold change: -0.06 for the first, -0.001 for the second.

DCTN1 isoform 4 (UniProt Q14203) and DMAC1 (UniProt Q96GE9) are within 0.2 log units of each other in log2 fold change: -0.017 for the first, 0.041 for the second.

Compared with DBNL isoform 3 (UniProt Q9UJU6), DNAJC24 (UniProt Q6P3W2) is higher in log2 fold change: -0.019 for the first, 0.368 for the second.

EIF4E2 (UniProt O60573) and DHPS (UniProt P49366) are within 0.2 log units of each other in log2 fold change: -0.006 for the first, 0.016 for the second.

DBR1 (UniProt Q9UK59) and ELOC (UniProt Q15369) are within 0.2 log units of each other in log2 fold change: 0.028 for the first, -0.034 for the second.

EXOC8 (UniProt Q8IYI6) and EEF1D isoform 2 (UniProt P29692) are within 0.2 log units of each other in log2 fold change: -0.085 for the first, -0.034 for the second.

DHRS7B (UniProt Q6IAN0) and ERCC2 (UniProt P18074) are within 0.2 log units of each other in log2 fold change: -0.066 for the first, 0.014 for the second.

EIF2S3 (UniProt P41091) and CYP51A1 (UniProt Q16850) are within 0.2 log units of each other in log2 fold change: 0 for the first, -0.036 for the second.

FAM114A2 (UniProt Q9NRY5) and CUTA isoform 2 (UniProt O60888) are within 0.2 log units of each other in log2 fold change: 0.03 for the first, -0.011 for the second.

EEF1B2 (UniProt P24534) and DCTPP1 (UniProt Q9H773) are within 0.2 log units of each other in log2 fold change: -0.025 for the first, -0.078 for the second.

EED, A0A5F9ZI63 and DTWD1 (UniProt Q8N5C7) are within 0.2 log units of each other in log2 fold change: -0.067 for the first, -0.042 for the second.

Going from EEF1A1 (UniProt P68104) to FAM177A1 isoform 2 (UniProt Q8N128), the log2 fold change rises from -0.068 to 0.152.

E2F4 (UniProt Q16254) and FAM50A (UniProt Q14320) are within 0.2 log units of each other in log2 fold change: 0.011 for the first, -0.059 for the second.

DIAPH1 (UniProt O60610) and DUS3L (UniProt Q96G46) are within 0.2 log units of each other in log2 fold change: -0.05 for the first, -0.015 for the second.

DLD (UniProt P09622) and CUEDC2 (UniProt Q9H467) are within 0.2 log units of each other in log2 fold change: 0.025 for the first, -0.043 for the second.

DHCR24 (UniProt Q15392) and CTNNB1 (UniProt P35222) are within 0.2 log units of each other in log2 fold change: 0.01 for the first, -0.018 for the second.

DHX36 (UniProt Q9H2U1) and DYNC1I2 isoform 5 (UniProt Q13409) are within 0.2 log units of each other in log2 fold change: 0 for the first, -0.03 for the second.

DTNBP1 (UniProt Q96EV8) and DIP2A (UniProt Q14689) are within 0.2 log units of each other in log2 fold change: 0.006 for the first, -0.013 for the second.

DNAAF2 (UniProt Q9NVR5) and DAB2 (UniProt P98082) are within 0.2 log units of each other in log2 fold change: -0.043 for the first, 0.015 for the second.

DNAJC19 (UniProt Q96DA6) showed a log2 fold change of 0.001.
